PubChem BioAssay AID2592 (National Center for Advancing Translational Sciences (NCATS), 2010)
Records with an inconclusive call do not appear. Active and inactive are the calls of the source. Calls follow the shape of the dose curve; as a rule, active = well fitted inhibition curve with a large enough effect; inconclusive = small, poorly fitted or top-dose-only effect, or effect the other way; inactive = flat fitted curve, though single readings scatter.

Biological target: Lysosomal acid glucosylceramidase (Homo sapiens) (UniProt P04062)
Sequence (P04062 whole entry, looked up): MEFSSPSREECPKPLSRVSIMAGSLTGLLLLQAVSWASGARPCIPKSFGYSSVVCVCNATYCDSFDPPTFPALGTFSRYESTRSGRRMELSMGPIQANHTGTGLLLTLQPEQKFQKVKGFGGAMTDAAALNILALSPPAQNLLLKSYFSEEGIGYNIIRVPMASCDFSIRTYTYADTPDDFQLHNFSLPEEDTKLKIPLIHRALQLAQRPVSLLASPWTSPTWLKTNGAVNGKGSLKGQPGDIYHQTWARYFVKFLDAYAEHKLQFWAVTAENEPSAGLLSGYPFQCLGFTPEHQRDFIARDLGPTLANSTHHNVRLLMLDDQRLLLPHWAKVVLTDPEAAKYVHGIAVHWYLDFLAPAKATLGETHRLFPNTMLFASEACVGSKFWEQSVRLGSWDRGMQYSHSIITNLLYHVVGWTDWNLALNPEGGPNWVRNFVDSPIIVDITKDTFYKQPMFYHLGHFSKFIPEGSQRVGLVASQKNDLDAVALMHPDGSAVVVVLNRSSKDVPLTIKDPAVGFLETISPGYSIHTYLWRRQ
Assay: qHTS Assay for Inhibitors and Activators of N370S glucocerebrosidase as a Potential Chaperone Treatment of Gaucher Disease: Activity in Non-Mutant Spleen Homogenate
Details: human spleen homogenate GC, 4MU-glucoside fluorescence; series mostly up to 57.5 µM
Text: NIH Chemical Genomics Center [NCGC] NIH Molecular Libraries Probe Production Centers Network [MLPCN] MLPCN Grant: MH086442-01 Assay Submitter (PI): Wei Zheng Glucocerebrosidase (GC) catalyzes the hydrolysis of beta-glucocerebroside to glucose and ceramide in lysosomes. Mutations in the glucocerebrosidase gene result in Gaucher disease, an autosomal recessive lysosomal storage disorder. Many of the mutations encountered in patients with Gaucher disease are missense alterations that may cause misfolding, decreased stability and/or mistrafficking of this lysosomal protein. […] These inhibitors include iminosugar analogs and three non-iminosugar inhibitors identified from a previous HTS of 62,000 compounds with the wild type recombinant enzyme. However, the enhancement of enzyme activity by the chaperone action of an enzyme inhibitor must be balanced against the direct inhibition of the enzyme. An enzyme activator could also function as a chaperone by binding to the enzyme and helping to correct its misfolding and mistrafficking. While activators for GC have not yet been identified, they may have better therapeutic potential than inhibitors. Therefore the discovery and development of chemical activators may provide a new strategy for the chaperone therapy. We have optimized a new assay using N370S mutant GC derived from the spleen of a Gaucher patient. […] In addition, the MLPCN compound library has expanded, which increases the chance of finding new and better probes. This confirmation assay tests for compound activity in spleen homogenate containing wildtype enzyme.
NCGC Assay Protocol Summary: This is a fluorogenic enzyme assay with 4-methylumbelliferyl-beta-D-glucopyranoside as the substrate and wildtype glucocerebrosidase from human spleen homogenate as the enzyme preparation. Upon the hydrolysis of this fluorogenic substrate, the resulting product, […] which can be detected by a standard fluorescence plate reader. Data were normalized to the controls for basal activity (without enzyme) and 100% activity (with enzyme). The AC50 values were determined from concentration-response data modeled with the standard Hill equation. Assay buffer: 50 mM citric acid (titrated with potassium phosphate to pH 5.0), 100 mM potassium chloride, 10 mM sodium chloride, 1 mM magnesium chloride, 0.01% Tween-20. 1536-well assay protocol: (1) Add 2 ul/well of spleen homogenate (27 ug final) (2) Add 23 nL compounds in DMSO solution. The final titration was 0.5 nM to 58 uM. (3) Add 2 ul of substrate (1 mM final) (4) Incubate at 37C for 40 min. (5) Add 2 ul stop solution (1M NaOH and 1M Glycine mixture, pH 10) (6) Detect the assay plate in a ViewLux plate reader (PerkinElmer) with Ex=365 nm and Em=440nm. Keywords: Glucocerebrosidase, beta-glucosidase, Gaucher Disease, pharmacological chaperone, chaperone therapy, high throughput screening, glucocerebrosidase inhibitor, MLSMR, MLSCN, NIH Roadmap, qHTS and NCGC

Row | SMILES | Potency
1 | O=S(=O)(c1ccc(Cl)cc1)N1CCN(c2nc(-c3cccs3)nc3ccccc23)CC1 | 1000 nM (active)
2 | O=S(=O)(c1ccccc1C(F)(F)F)N1CCN(c2nc(-c3cccs3)nc3ccccc23)CC1 | 398 nM (active)
3 | N#Cc1ccc(S(=O)(=O)N2CCN(c3nc(-c4cccs4)nc4ccccc34)CC2)cc1 | 2510 nM (active)
4 | NS(=O)(=O)c1ccc(S(=O)(=O)N2CCN(c3nc(-c4cccs4)nc4ccccc34)CC2)cc1 | 5010 nM (active)
5 | CC(C)(C)C(=O)OCCNc1nc(-c2ccccc2)nc2ccccc12 | 2240 nM (active)
6 | CC(C)C(C)NC(=O)CSc1nc2scc(-c3ccco3)c2c(=O)n1-c1ccccc1 (stereo not given) | inactive
7 | S=C(NCCCc1cnc[nH]1)NCCCN(Cc1ccc(Cl)c(Cl)c1)c1ccc(Br)cn1 | 355 nM (active)
8 | O=S(=O)(c1ccc2c(c1)OCCO2)N1CCN(c2nc(-c3cccs3)nc3ccccc23)CC1 | 447 nM (active)
9 | O=S(=O)(c1ccc2ccccc2c1)N1CCN(c2nc(-c3cccs3)nc3ccccc23)CC1 | 282 nM (active)
10 | Cc1cc(C)cc(N(CC(=O)NC2CCCCCC2)S(=O)(=O)c2c(C)[nH]c(=O)[nH]c2=O)c1 | 562 nM (active)
